# Screening data deposited in PubChem BioAssay by National Center for Advancing Translational Sciences (NCATS).
# Mito fusion yeast: qHTS Assay for Small Molecule Inhibitors of Mitochondrial Division or Activators of Mitochondrial Fusion. S. cerevisiae fusion-defective mutant growth rescue, CellTiterGlo 48 h. 320,000 tested, 0.23% active. Potency, µM (highest dose often 46.1 µM), without a hit: top-dose growth rescue (activation), actives largely listed as activators. AID 485298, 2010; note: % of control where 0% means no effect; nearly all actives have a fitted effect of over 45% in size
#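 Temperature-sensitive fusion-defective S. cerevisiae (e.g. fzo1-1, mgm1-5) were grown with compound in YPEG medium (3% ethanol, 3% glycerol) for 48 hours at 37C. Growth rescue was measured as viability by CellTiterGlo luminescence after 10 minutes at ambient.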
# Abeta yeast res: qHTS for compounds that reverse cellular toxicity of Amyloid beta (A-beta) peptide in yeast: Primary Screen; yeast expressing A-beta42, growth rescue, OD600, 48 h; response scale: 0% DMSO, 100% iron-clioquinol control; Potency, µM (series often up to 46.1 µM), usual class: activators; 410,000 tested, 0.063% active; AID 1347071, 2019; note: nearly all actives have a fitted effect of over 55% in size
#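 Yeast growth medium received pinned compounds, then yeast cells expressing toxic A-beta were added; plates incubated at 30 C for 48 hr. Growth read as absorbance at 600 nm, normalized to DMSO and equimolar FeCl3 plus clioquinol controls.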
# TDP-43 yeast inh: qHTS of TDP-43 Inhibitors | TDP-43 expressing yeast growth rescue, BacTiter-Glo, 24 h | Potency, µM (highest dose often 46.1 µM), for inactives: top-dose growth rescue (activation), usual class: activators | 410,000 tested, 1.8% active | AID 652104, 2013; note: % of control where 0% means no effect; nearly all actives have a fitted effect of over 50% in size
#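 Luminescence from BacTiter-Glo reports growth of TDP-43-expressing yeast after 24 hr at 30 deg C with compound. Cells were raffinose-pregrown to mid-log, then seeded in galactose medium at OD600=0.02.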
# FUS yeast rescue: qHTS for Suppressors of FUS Proteinopathy: Primary screen using FUS-linked yeast assay; S. cerevisiae FUS-expressing, growth rescue, OD600, 24 h; Potency, µM (series often up to 76.6 µM), most hits filed as activators; 390,000 tested, 0.24% active; AID 1347120, 2019;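 note: plate controls were DMSO vehicle for no effect and reference control for full effect; nearly all actives have a fitted effect of over 55% in size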
#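 FUS-expressing yeast, raffinose-pregrown, induced in 2% galactose minimal medium at OD 0.005; compounds in a dilution series, 24hr at 30C. Growth restoration read as absorbance at 600 nm. CP55940 positive control, DMSO negative.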
# aSyn rescue: qHTS of alpha-syn Inhibitors; 370,000 tested, 0.14% active; Potency, µM (top dose mostly 46.1 µM), inactives show at the highest dose growth rescue (activation), actives largely listed as activators; Yeast expressing alpha-synuclein, growth rescue, BacTiter-Glo, 24 h; note: % of control where 0% means no effect; nearly all actives have a fitted effect of over 65% in size
#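 Galactose-induced alpha-syn yeast (OD600=0.02, raffinose-pregrown) + pinned cpd, 24 hr, 30 deg C; growth by BacTiter-Glo luminescence. Growth restoration scores as activation.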
# Starred values were filed as active, the others as inactive; i = inactive; u = inconclusive; x = not tested or not shown; [ ] = dose if it differs, or a comment. Sampled rows, rich in hits. Any-hit rate of the full collection: about 2.2%. Calls come from the whole dose curve; as a rule, active = well fitted curve in the direction sought with a large enough effect; inconclusive = small, poorly fitted or top-dose-only effect, or another doubt; inactive = no such curve, though single readings can be large; an effect the other way counts as inactive or inconclusive. Potency is the fitted concentration of half-maximal effect.
SMILES,Mito fusion yeast,Abeta yeast res,TDP-43 yeast inh,FUS yeast rescue,aSyn rescue
Fc1ccc(N2CCN(c3ncnc4c3nc3n4CCCCC3)CC2)cc1,x,i,12.8%,i,x
CCc1ccc(C2=C(C)C(N3CCC(C(=O)NCCc4ccco4)CC3)=NS2(=O)=O)cc1,x,i,-7.6%,i,x
CC(=O)Nc1cc(C(F)(F)F)ccc1OCCOc1ccccc1,x,i,12.6µM*,i,-3.1%
COc1ccc2cc(C3=CCCC3(C)C(=O)O)ccc2c1 (stereo not drawn),x,i,3.55µM*,i,-37.6%
COc1ccc(NS(=O)(=O)c2cccc3ccccc23)cc1,x,i,11.2µM*,i,u
CCn1nc(C(=O)Nc2cccc3ccccc23)c(Cl)c1Cl,7.8%,i,15.8µM*,i,-4.4%
C=CCOC(=O)C1=C(C)NC(=S)NC1/C=C/c1ccccc1 (stereo not drawn),-2.1%,i,-22.1%,i,-11.3%
Cc1cc(C)nc(SCC2COc3ccccc3O2)n1 (stereo not drawn),-1.7%,i,14.1µM*,i,9.3%
Cc1ccc(S(=O)(=O)N2CCN(c3nc(-c4ncco4)nc4ccccc34)CC2)cc1,x,x,x,x,8.5%
C=CCNC(=O)NCC1CCN(Cc2ccc(OC)cc2)CC1,x,x,x,i,x
COc1ccc(-c2nc3cc(C)c(Br)c(C)n3c2CC2CCCCC2)cc1OC,x,i,22.4µM*,i,2.0%
Clc1ccc(N2CCN(Cc3cc4ccccn4n3)CC2)cc1,23.1µM*,x,x,x,0.9%
CCOc1cc2c(cc1/C=C/C(=O)O)OC(C)C2 (stereo not drawn),6.4%,i,22.4µM*,i,-9.6%
C=CCC[C@H](Cc1ccc(F)cc1)C(=O)OC[C@@H](NC(=O)[C@@H](CC=C)CC(=O)N[C@@H](CO)Cc1ccccc1)C(C)(C)C,x,i,-30.3%,12.6µM*,-1.4%
CCOc1ccc(N2CC(NC(=O)/C=C\c3ccc4c(c3)OCO4)CC2=O)cc1 (stereo not drawn),x,i,22.9%,i,x
NC(=O)Nc1ccc(Cl)cc1,6.7%,i,-12.6%,i,-0.1%
CCC(=O)N1CCc2cc(Br)cc(S(=O)(=O)N3CCCC(C(=O)Nc4ccc(C(C)C)cc4)C3)c21 (stereo not drawn),x,i,-7.9%,8.91µM*,x
Cc1ccc(S(=O)(=O)c2cc3c(=O)n4ccccc4nc3n(Cc3ccco3)c2=N)cc1,8.1%,i,-17.9%,14.1µM*,-2.7%
O=S1(=O)c2ccc(N3CC[C@@H](O)C3)cc2OCCCN1C1CC1,x,x,x,i,x
CCCN(CCC)C(=S)NC(=O)c1ccc(-c2ccccc2)cc1,11.0%,i,14.1µM*,i,-12.0%
Brc1ccc(CSc2nnc(Cc3c[nH]c4ccccc34)o2)cc1,9.7%,i,8.91µM*,x,-0.1%
CN(/N=C/c1ccc(O)cc1O)c1ncc(C(F)(F)F)cc1Cl,6.7%,u,35.5µM*,i,-35.8%
c1ccc(CC2CCN(c3ncnc4sccc34)CC2)cc1,3.5%,i,12.6µM*,i,-0.8%
O=C(NCc1ccc2c(c1)CCN2C(=O)c1ccc(F)cc1)c1cc2ccccc2[nH]1,x,i,31.6µM*,i,x
CNC(=O)/C(=N\O)c1ccccc1,-2.1%,x,x,x,x
SMILES,Mito fusion yeast,Abeta yeast res,TDP-43 yeast inh,FUS yeast rescue,aSyn rescue
CCCCCCN1C[C@H](n2cc(COC(=O)c3ccccc3)nn2)[C@@H](O)C[C@@H]1c1ccccc1,x,i,29.5%,i,11.1%
O=C(c1ccco1)N(Cc1cccnc1)c1nc2c(F)cccc2s1,x,i,16.5%,i,x
CCc1ccc(CCC(=O)Nc2ccc(Br)cc2)o1,-4.3%,i,22.4µM*,i,-25.3%
CC(=O)c1cc(-c2ccc(-c3cc(C(=O)O)c4ccccc4n3)cc2)c(=O)n2c1CCC2,x,x,x,i,x
O=C(Nc1nnc(-c2ccco2)o1)c1ccc2ccccc2c1,12.6µM*,u,-4.2%,x,12.3%
Cc1cccc(NC(=S)/N=C(\N)Nc2nc(C)c3ccc(C)cc3n2)c1,-1.7%,i,u,i,-1.0%
CCOC(=O)c1c(NC(=O)CSc2cn(CCNC(=O)c3ccc(OC)cc3)c3ccccc23)sc2c1CCCC2,x,i,6.0%,u,x
Cc1cccc(NC(=O)c2cc(S(=O)(=O)N3CCc4ccccc43)ccc2F)c1C,x,i,16.7%,i,x
CCCCOc1cccc(C2(C(=O)O)CCCC2)c1,9.1%,i[9.22 µM],20µM*,i,9.7%
CCCCC(c1nnnn1CC1CCCO1)N1CCN(c2ccccc2)CC1 (stereo not drawn),6.0%,i,6.5%,i,0.6%
Cc1ccccc1C(=O)Nc1nnc(S(=O)(=O)N(C)Cc2ccc(Cl)cc2)s1,x,i,16.5%,i,x
Cc1noc(C)c1NC(=O)N(C)C[C@@H]1OCc2ccccc2-c2c(n(C)c3ccccc23)C(=O)N([C@H](C)CO)C[C@H]1C,x,i,0.2%,i,-1.9%
CCc1cccc(NC(=O)Cn2c(=O)n(CC3CCC(C(=O)NC)CC3)c(=O)c3sccc32)c1 (stereo not drawn),x,i,0.0%,i,x
Cc1ccc2ccc(C(Nc3ccccc3)c3ccc(F)cc3)c(O)c2n1 (stereo not drawn),x,u,3.16µM*,i,-25.7%
COc1ccc(/C=C2\SC(N3CCCCC3)=NC2=O)cc1OC,-4.4%,i,-3.0%,i,0.7%
CCOC(=O)c1cccc(Nc2nc(C(=O)OCC)nc3ccccc23)c1,x,i,24.2%[9.22 µM],i,x
O=[N+]([O-])c1cc(C(F)(F)F)ccc1NCC1CCCO1 (stereo not drawn),-1.6%,i,14.1µM*,i,4.7%
CC(C)(C)OC(=O)N1CCCN(C(c2cc3ccccc3o2)c2nnnn2C(C)(C)C)CC1 (stereo not drawn),x,i,u,15.8µM*,-6.8%
Cn1cnc([N+](=O)[O-])c1S(=O)(=O)c1ccc(Cl)cc1,-15.7%,i,14.1µM*,i,-0.5%
O=C(COc1ccccc1F)N1CCc2ccccc2C1,-3.6%,i,u,i,5.1%
CCCCOc1ccc(C2(C(=O)O)CCCC2)cc1,1.9%,u,3.7%,i,1.1%
O=S(=O)(c1ccc2ncccc2c1)N1CCN(c2nc(-c3cccs3)nc3ccccc23)CC1,x,x,x,x,-2.3%
Cc1cc(Nc2ncc(Cl)cc2Cl)n(-c2ccccn2)n1,-6.6%,i,0.0%,i,-11.5%
O=C(O)c1cc2ccccc2c2c1C(=O)c1ccccc1-2,x,u,-7.9%,i,2.82µM*
O=C(CCSCc1ccc(Cl)cc1)NCCc1ccccc1,13.9%,i,18.4%,i,9.8%
COc1ccc(Cl)cc1NC(=O)COC(=O)C1CCCCC1,22.9%,u,12.6µM*,i,0.9%[1.84 µM]
Cn1c(=O)c2nc(-c3ccccc3)c(-c3ccccc3)nc2n(C)c1=O,x,i,31.6µM*,i,-30.6%
O=C(CSc1c2c(nc3ccc(Cl)cc13)CCCC2)N1CCN(c2ccc(Cl)cc2)CC1,x,i,17.8µM*,u,x
